Measured values taken from PubChem BioAssay (NCI).
Values joined by “and” are separate entries in the source; they are usually repeats but may differ in a detail not shown here. Identical values can stand only once. This is part of a sample that, as a whole, favours compounds with a hit. Of some 83,000 tested, about 20% had one in any assay.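 How to read the values: 0–100, growth inhibition (40 = 60% inhibited); 0, no net growth; -100 to 0, cell death (-40 = 40% of starting cells died; -100 = all dead).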

What was measured:
Assay in all cases: NCI-60 one-dose screen, 48 h (100 = growth as untreated, 0 = no growth, -100 = all killed)
Conditions in all cases: 10 µM unless noted; active = growth percent below 10; inactive = the rest
NCI-H23 lung = tested on: NCI-H23 lung
NCI-H226 lung = tested on: NCI-H226 lung
NCI-H322M lung = tested on: NCI-H322M lung
HOP-62 NSCLC = tested on: HOP-62 NSCLC
NCI-H460 lung = tested on: NCI-H460 lung
HOP-92 NSCLC = tested on: HOP-92 NSCLC
NCI-H522 lung = tested on: NCI-H522 lung
A549/ATCC NSCLC = tested on: A549/ATCC NSCLC
786-0 renal = tested on: 786-0 renal
COLO 205 colon = tested on: COLO 205 colon
DU-145 prostate = tested on: DU-145 prostate
K-562 leukemia = tested on: K-562 leukemia
MALME-3M melanoma = tested on: MALME-3M melanoma
MDA-MB-231 breast = tested on: MDA-MB-231 breast
RXF 393 renal = tested on: RXF 393 renal
SF-268 CNS = tested on: SF-268 CNS
SF-295 CNS = tested on: SF-295 CNS
SF-539 CNS = tested on: SF-539 CNS
UACC-257 melanoma = tested on: UACC-257 melanoma
M14 melanoma = tested on: M14 melanoma

Measured: growth

Cc1cccc(Cl)c1N
inactive: NCI-H23 lung 99.6% | NCI-H226 lung 118% | NCI-H322M lung 127% | HOP-62 NSCLC 104% | NCI-H460 lung 107% | HOP-92 NSCLC 94.1% | NCI-H522 lung 105% | A549/ATCC NSCLC 96.4% | 786-0 renal 113% | COLO 205 colon 119% | DU-145 prostate 109% | K-562 leukemia 107% | MALME-3M melanoma 111% | MDA-MB-231 breast 114% | RXF 393 renal 126% | SF-268 CNS 105% | SF-295 CNS 102% | SF-539 CNS 111% | UACC-257 melanoma 95.5% | M14 melanoma 105%

CS(=O)(=O)OCC1NC(=O)C(COS(C)(=O)=O)NC1=O (stereo not given)
inactive: NCI-H23 lung 84% and 88.5% | NCI-H226 lung 96.2% and 99.2% | NCI-H322M lung 98.8% and 103% | HOP-62 NSCLC 106% and 118% | NCI-H460 lung 102% and 95.9% | HOP-92 NSCLC 96.4% and 104% | NCI-H522 lung 51.3% and 50.6% | A549/ATCC NSCLC 78.3% and 96.4% | 786-0 renal 97.8% and 99.1% | COLO 205 colon 128% and 135% | DU-145 prostate 111% and 102% | K-562 leukemia 81.6% and 104% | MALME-3M melanoma 98.1% and 103% | MDA-MB-231 breast 108% and 104% | RXF 393 renal 83.2% and 100% | SF-268 CNS 113% and 60.2% | SF-295 CNS 133% and 102% | SF-539 CNS 106% and 97.9% | UACC-257 melanoma 75.5% and 116% | M14 melanoma 91.8% and 93.5%

CCOP(=O)(OCC)/C(C#N)=C/c1c(C)[nH]c2ccccc12
inactive: NCI-H23 lung 103% | NCI-H226 lung 84% | NCI-H322M lung 107% | HOP-62 NSCLC 89.1% | NCI-H460 lung 101% | HOP-92 NSCLC 84% | NCI-H522 lung 87.1% | A549/ATCC NSCLC 93.1% | 786-0 renal 106% | COLO 205 colon 107% | DU-145 prostate 107% | K-562 leukemia 94.6% | MALME-3M melanoma 105% | MDA-MB-231 breast 90.4% | RXF 393 renal 108% | SF-268 CNS 102% | SF-295 CNS 95.1% | SF-539 CNS 99% | UACC-257 melanoma 92.6% | M14 melanoma 92.4%

CCCC(=O)Oc1ccc2ccccc2c1
inactive: NCI-H23 lung 98.7% | NCI-H226 lung 103% | NCI-H322M lung 109% | HOP-62 NSCLC 89.9% | NCI-H460 lung 98% | HOP-92 NSCLC 89.5% | NCI-H522 lung 96.8% | A549/ATCC NSCLC 97.3% | 786-0 renal 101% | COLO 205 colon 99.2% | DU-145 prostate 111% | K-562 leukemia 95.7% | MALME-3M melanoma 111% | MDA-MB-231 breast 95.8% | RXF 393 renal 112% | SF-268 CNS 105% | SF-295 CNS 96.7% | SF-539 CNS 98.3% | UACC-257 melanoma 90.8% | M14 melanoma 97.5%

COc1ccc(/C=N/Nc2nc3ccccc3s2)cc1
inactive: NCI-H23 lung 105% | NCI-H226 lung 99.4% | NCI-H322M lung 86.7% | HOP-62 NSCLC 91.9% | NCI-H460 lung 97.3% | HOP-92 NSCLC 81.6% | NCI-H522 lung 89% | A549/ATCC NSCLC 93.9% | 786-0 renal 111% | COLO 205 colon 84.1% | DU-145 prostate 105% | K-562 leukemia 93.2% | MALME-3M melanoma 44.2% | MDA-MB-231 breast 86% | RXF 393 renal 97.5% | SF-268 CNS 106% | SF-295 CNS 97.1% | SF-539 CNS 94% | UACC-257 melanoma 103% | M14 melanoma 87.7%

CCN(CC)CCO/N=C1\CC(c2ccc(OC)c(OC)c2)Oc2ccccc21 (stereo not given)
inactive: NCI-H23 lung 96.2% | NCI-H226 lung 84.7% | NCI-H322M lung 94.8% | HOP-62 NSCLC 104% | NCI-H460 lung 104% | HOP-92 NSCLC 79.6% | NCI-H522 lung 88.2% | A549/ATCC NSCLC 97% | 786-0 renal 81.1% | COLO 205 colon 97.5% | DU-145 prostate 105% | K-562 leukemia 82.6% | MALME-3M melanoma 107% | MDA-MB-231 breast 101% | RXF 393 renal 65.5% | SF-268 CNS 99.3% | SF-295 CNS 98.2% | SF-539 CNS 94.7% | UACC-257 melanoma 101% | M14 melanoma 99.9%

CC(=O)c1cccc(OC(=O)c2ccccc2)c1
inactive: NCI-H23 lung 101% | NCI-H226 lung 101% | NCI-H322M lung 136% | HOP-62 NSCLC 104% | NCI-H460 lung 107% | HOP-92 NSCLC 82.9% | NCI-H522 lung 84.7% | A549/ATCC NSCLC 99% | 786-0 renal 102% | COLO 205 colon 107% | DU-145 prostate 114% | K-562 leukemia 92% | MALME-3M melanoma 110% | MDA-MB-231 breast 102% | RXF 393 renal 117% | SF-268 CNS 106% | SF-295 CNS 124% | SF-539 CNS 109% | UACC-257 melanoma 101% | M14 melanoma 93.1%

O=[N+]([O-])c1cccc(N=Cc2ccccc2)c1
inactive: NCI-H23 lung 111% | NCI-H226 lung 99.9% | NCI-H322M lung 113% | HOP-62 NSCLC 105% | NCI-H460 lung 119% | HOP-92 NSCLC 95.7% | NCI-H522 lung 88.2% | A549/ATCC NSCLC 99.8% | 786-0 renal 105% | COLO 205 colon 118% | DU-145 prostate 117% | K-562 leukemia 95.8% | MALME-3M melanoma 119% | MDA-MB-231 breast 106% | RXF 393 renal 105% | SF-268 CNS 105% | SF-295 CNS 96.5% | SF-539 CNS 99.5% | UACC-257 melanoma 102% | M14 melanoma 106%

c1ccc2c[n+](Cc3ccc4ccccc4n3)ccc2c1
inactive: NCI-H23 lung 69.1% | NCI-H226 lung 85.8% | NCI-H322M lung 104% | HOP-62 NSCLC 80.1% | NCI-H460 lung 88.4% | HOP-92 NSCLC 56% | NCI-H522 lung 84.9% | A549/ATCC NSCLC 65.5% | 786-0 renal 95.3% | COLO 205 colon 46.5% | DU-145 prostate 99.8% | K-562 leukemia 63.8% | MALME-3M melanoma 75.7% | MDA-MB-231 breast 89.4% | RXF 393 renal 91% | SF-268 CNS 85.7% | SF-295 CNS 91.4% | SF-539 CNS 82.5% | UACC-257 melanoma 56% | M14 melanoma 72.3%

COc1cc2oc3cc(=O)cc4oc(-c5ccccc5)cc(c2c2c1CCC(c1ccccc1)O2)c43 (stereo not given)
inactive: NCI-H23 lung 87.8% | NCI-H226 lung 64.4% | NCI-H322M lung 101% | HOP-62 NSCLC 91% | NCI-H460 lung 76.2% | HOP-92 NSCLC 81.1% | NCI-H522 lung 86.6% | A549/ATCC NSCLC 96.2% | 786-0 renal 110% | COLO 205 colon 98.5% | DU-145 prostate 79.7% | K-562 leukemia 42.1% | MALME-3M melanoma 117% | MDA-MB-231 breast 75.8% | RXF 393 renal 78.6% | SF-268 CNS 85.1% | SF-295 CNS 70.5% | SF-539 CNS 78.7% | UACC-257 melanoma 99.9% | M14 melanoma 88.2%

C/C=C(/C(=O)NC(N)=O)C(C)C
inactive: NCI-H23 lung 104% | NCI-H226 lung 116% | NCI-H322M lung 109% | HOP-62 NSCLC 111% | NCI-H460 lung 100% | HOP-92 NSCLC 94.5% | NCI-H522 lung 108% | A549/ATCC NSCLC 97.7% | 786-0 renal 96.9% | COLO 205 colon 97.5% | DU-145 prostate 105% | K-562 leukemia 109% | MALME-3M melanoma 106% | MDA-MB-231 breast 114% | RXF 393 renal 171% | SF-268 CNS 87.2% | SF-295 CNS 108% | SF-539 CNS 115% | UACC-257 melanoma 104% | M14 melanoma 93.9%

NCCSSC/C=C\CSSCCN
inactive: NCI-H23 lung 102% | NCI-H226 lung 90.1% | NCI-H322M lung 100% | HOP-62 NSCLC 98.4% | NCI-H460 lung 97.5% | HOP-92 NSCLC 84.6% | NCI-H522 lung 88.1% | A549/ATCC NSCLC 90.1% | 786-0 renal 99% | COLO 205 colon 113% | DU-145 prostate 104% | K-562 leukemia 95.7% | MALME-3M melanoma 103% | MDA-MB-231 breast 100% | RXF 393 renal 102% | SF-268 CNS 99.5% | SF-295 CNS 104% | SF-539 CNS 109% | UACC-257 melanoma 91.3% | M14 melanoma 96.9%

CCOC(=O)C1=C(C)NC(C)=C(C(=O)OCC)C1
inactive: NCI-H23 lung 103% and 92.2% | NCI-H226 lung 96.7% and 96.4% | NCI-H322M lung 108% and 102% | HOP-62 NSCLC 117% and 91.3% | NCI-H460 lung 107% and 98.2% | HOP-92 NSCLC 79.2% and 89.5% | NCI-H522 lung 104% and 106% | A549/ATCC NSCLC 104% and 99% | 786-0 renal 117% and 87.5% | COLO 205 colon 126% and 96.4% | DU-145 prostate 109% and 110% | K-562 leukemia 127% and 110% | MALME-3M melanoma 110% and 99.7% | MDA-MB-231 breast 93.5% and 117% | RXF 393 renal 103% | SF-268 CNS 104% and 111% | SF-295 CNS 82.6% and 95.7% | SF-539 CNS 90.8% and 95.6% | UACC-257 melanoma 105% and 102% | M14 melanoma 162% and 98%
